Measured values taken from article PMC5540273 (PLoS ONE, 2017).

Legend:
Details in all cases: concentration: 1 μM, replicates: in singlicate; n = 1
[1] = test system: MRCKA
[2] = test system: T1, MRCKB
T1 construct: gene CDC42BPB

[3] = test system: MST1R
[4] = test system: T2, MST1
T2 construct: gene STK4

[5] = test system: T3, MST2
T3 construct: gene STK3

[6] = test system: T4, MST3
T4 construct: gene STK24

[7] = test system: MST4
[8] = test system: MTOR
[9] = test system: MUSK
[10] = test system: MYLK2
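Also: KINOMEscan kinase panel screen.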

Structure (SMILES)	%Inh [1]	%Inh [2]	%Inh [3]	%Inh [4]	%Inh [5]	%Inh [6]	%Inh [7]	%Inh [8]	%Inh [9]	%Inh [10]
Cl.Cl.c1ccc(-c2cc3ccncc3cc2OC2CCNCC2)cc1 [GSK1122999]	52%	17%	53%	21%	6%	12%	0%	12%	13%	20%
Cn1ccc2ncnc(Nc3ccc(Oc4cccc(Cl)c4)c(Cl)c3)c21	0%	0%	42%	6%	25%	10%	0%	0%	3%	20%
Clc1cc(Nc2ncnc3cc[nH]c23)ccc1OCc1ccccn1	0%	8%	37%	12%	48%	28%	0%	0%	13%	11%
FC(F)(F)c1ccc(-c2cc(-c3c[nH]nc3-c3ccccn3)ccn2)cc1 [GW599550]	19%	0%	33%	17%	8%	8%	0%	13%	14%	13%
Cn1cc(-c2ccc3c(c2)CCN3C(=O)Cc2cccc(C(F)(F)F)c2)c2c(N)ncnc21 [GSK2606414]	0%	0%	6%	14%	0%	0%	0%	0%	6%	24%
Nc1nc(-c2ccc3c(N)n[nH]c3c2)cc(N2CCCCC2)n1 [GSK2228768]	0%	0%	11%	0%	0%	0%	0%	0%	3%	0%
O=C(CCO)NCCn1ccc2ncnc(Nc3ccc(Oc4cccc(C(F)(F)F)c4)c(Cl)c3)c21	0%	2%	0%	0%	0%	0%	0%	31%	0%	0%
C[C@H]1CC[C@@H](C(=O)Nc2ccccc2)CN1c1cc(-c2ccc3c(N)n[nH]c3c2)nc(N)n1 [GSK2283293]	65%	0%	17%	0%	0%	0%	0%	8%	13%	1%
Cc1ccc(NC(=O)c2cccc(C#N)c2)cc1-c1ccc(C(=O)Nc2ccncc2)cc1 [GSK1398463]	3%	8%	38%	0%	0%	0%	0%	4%	10%	26%
Cl.Fc1ccccc1COc1ccc(Nc2ncnc3ccc(-c4nnc(C(F)(F)F)o4)cc23)cc1Cl [GW424170]	7%	0%	18%	0%	0%	0%	0%	0%	0%	0%
Fc1ccc(Nc2nccc(-c3c(-c4ccc(Cl)cc4)nn4ncccc34)n2)cc1F [GW829058]	2%	21%	0%	13%	11%	0%	30%	26%	26%	16%
c1ccc(-c2ccc3c(-c4ccnc(Nc5ccc6c(c5)OCCO6)n4)cnn3n2)cc1 [GW818941]	11%	6%	41%	23%	4%	1%	0%	17%	16%	27%
CN1CCC(n2cnc(-c3ccc(F)cc3)c2-c2ccnc(NC3CCNCC3)n2)CC1 [SB-229482]	6%	0%	33%	3%	24%	0%	0%	0%	0%	21%
Nc1n[nH]c2nnc(-c3ccccc3)cc12 [SB-517389]	16%	0%	27%	0%	5%	0%	0%	14%	8%	13%
O=c1cc(N2CCOCC2)nc2n(Cc3cccc(Cl)c3)ccn12 [GSK2296823]	7%	16%	17%	0%	11%	0%	0%	62%	11%	2%
Cl.c1ccc(Cn2ccc3cc(Nc4ncnc5ccccc45)ccc32)cc1 [GW275568]	7%	11%	43%	0%	22%	17%	0%	16%	11%	19%
CS(=O)(=O)CCNCc1ccc(-c2ccc3ncnc(Nc4ccc(OCc5ccccc5)c(Cl)c4)c3c2)o1.Cl [GW574783]	0%	2%	17%	23%	0%	0%	0%	30%	19%	16%

Structure (SMILES)	%Inh [1]	%Inh [2]	%Inh [3]	%Inh [4]	%Inh [5]	%Inh [6]	%Inh [7]	%Inh [8]	%Inh [9]	%Inh [10]
CS(=O)(=O)CCNCc1nc(-c2ccc3ncnc(Nc4ccc(OCc5cccc(F)c5)c(Cl)c4)c3c2)cs1.Cl [GW583340]	0%	0%	38%	0%	8%	15%	0%	4%	0%	0%
Nc1nc(-c2ccccn2)c(-c2ccnc3ccccc23)s1 [GW548057]	8%	0%	50%	0%	0%	16%	0%	31%	0%	9%
Fc1cccc(COc2ccc(Nc3ncnc4cc[nH]c34)cc2Cl)c1	10%	0%	30%	16%	19%	23%	0%	0%	10%	0%
CC(=O)Nc1n[nH]c2ncc(-c3ccccc3)cc12 [SB-548492]	0%	10%	41%	0%	1%	5%	15%	6%	9%	37%
N#Cc1ccc(Oc2ccc(Nc3ncnc4cc[nH]c34)cc2Cl)cc1	12%	32%	11%	10%	19%	24%	0%	13%	6%	16%
CSc1nn2c(=O)cc(N3CCOCC3)nc2n1Cc1cccc(Cl)c1Cl [GSK2347225]	29%	4%	59%	6%	0%	4%	0%	28%	16%	15%
Clc1ccc(-c2cc(-c3c[nH]nc3-c3ccccn3)ccn2)cc1 [GW681251]	0%	1%	0%	0%	0%	0%	0%	20%	12%	0%
COc1ccc(NC(=O)Nc2ccc(C)c(-c3ccc(C(=O)Nc4ccncc4)cc3)c2)cc1 [GSK1398475]	19%	0%	36%	0%	0%	0%	0%	4%	0%	0%
O=C(Nc1ccccc1)Nc1ccc(Oc2ccc3nccn3n2)cc1	0%	0%	18%	0%	0%	11%	0%	12%	9%	0%
Nc1nccc2scc(-c3ccc4c(c3)CCN4C(=O)Cc3cc(F)ccc3F)c12 [GSK2587663]	15%	0%	35%	8%	3%	15%	0%	4%	10%	0%
Nc1nc(-c2ccc3c(N)n[nH]c3c2)cc(N2CCC[C@@H](C(=O)Nc3ccccc3)C2)n1.O=C(O)C(F)(F)F.O=C(O)C(F)(F)F [GSK2288359]	2%	0%	14%	0%	30%	0%	0%	15%	4%	5%
CNc1nccc(-c2c(-c3ccc(F)cc3)ncn2C2CCN(C)CC2)n1 [SB-222903]	0%	5%	0%	0%	0%	0%	0%	18%	0%	0%
CCCc1ccc(S(=O)(=O)NC2CCN(c3ccnc(Nc4ccc(OC)cc4)n3)C2)cc1 (stereo not drawn) [GSK1379737]	10%	0%	39%	65%	0%	0%	0%	28%	9%	0%
Cc1cccc(-c2nc(Nc3ccc4[nH]nnc4c3)c3ccccc3n2)n1 [GW867587]	0%	2%	0%	0%	0%	0%	0%	5%	2%	0%
Cc1ccc(C)c(NC(=O)NCCNc2ccnc(Nc3ccc(F)cc3)n2)c1 [GSK1379878]	12%	0%	7%	0%	0%	0%	0%	2%	0%	0%
CCc1nc(-c2cccc(C)c2)c(-c2ccnc(NC(=O)c3ccccc3)c2)s1	0%	0%	32%	11%	12%	8%	9%		0%	0%
Cn1ccc2ncnc(Oc3ccc(NC(=O)Nc4cccnc4)c(Cl)c3)c21	0%	0%	15%	12%	0%	10%	0%	0%	7%	0%
